The text below walks through data of PubChem BioAssay.

For some of these results: Results with a measured potency or affinity are listed apart. Activity calls are given as the source filed them. Unless noted, the limit is not given here; nearly all actives have IC50 up to about 0.98 µM.

Chain of Calcium-dependent protein kinase 1 (Plasmodium falciparum (isolate 3D7)) (P62344 whole entry, looked up): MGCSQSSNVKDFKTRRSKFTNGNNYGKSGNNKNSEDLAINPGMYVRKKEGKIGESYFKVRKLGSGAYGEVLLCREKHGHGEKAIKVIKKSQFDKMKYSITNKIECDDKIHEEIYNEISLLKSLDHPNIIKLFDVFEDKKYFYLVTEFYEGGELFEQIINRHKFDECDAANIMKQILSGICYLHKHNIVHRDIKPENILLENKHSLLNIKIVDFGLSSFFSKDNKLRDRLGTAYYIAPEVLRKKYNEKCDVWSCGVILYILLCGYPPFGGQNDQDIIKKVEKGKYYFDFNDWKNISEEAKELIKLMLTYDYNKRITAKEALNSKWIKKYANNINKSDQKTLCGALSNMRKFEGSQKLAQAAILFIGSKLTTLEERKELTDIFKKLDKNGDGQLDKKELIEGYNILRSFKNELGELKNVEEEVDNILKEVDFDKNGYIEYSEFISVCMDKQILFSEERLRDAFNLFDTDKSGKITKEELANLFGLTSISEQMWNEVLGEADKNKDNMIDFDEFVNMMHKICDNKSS

System in one experiment: not listed separately
The experiment in a line: inhibition of 3D7 malaria parasite growth – strain 3D7 (AID 2306; call rule not given here;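 also: 0% = DMSO wells and 100% = chloroquine plus artemisinin control wells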). Conditions: P. falciparum 3D7 erythrocytic growth, LDH absorbance, 72 h; at 2 µM; active compounds read high.
On to `COc1ccc(C2=CCN(c3ccc(Cl)c(Cl)c3)C2=O)cc1OCCN1CCCCC1`, for which the growth inhibition is 97% (active).

Consider `CCCCCN1CCCC1CNS(=O)(=O)c1ccc(C(=O)Nc2ccc(C(F)(F)F)cc2)cc1` (stereo not drawn), for which the growth inhibition is 87% (active).

Consider `Cc1nc2ccccc2c(=O)n1N=Cc1ccccc1[N+](=O)[O-]`, for which the growth inhibition was 94% (active).

On to `Cc1cc(NN=Cc2ccccc2)c2cc(C(F)(F)F)ccc2n1`, for which the growth inhibition was 101% (active).

In the case of `Cc1cc(Cl)c(S(=O)(=O)NC2CCCC2)cc1OCC(=O)NC1CCCCC1`, the growth inhibition is 97% (active).

On to `O=C(Nc1ccc2c(c1)CCC2)c1cccc(N2CCN(c3ccncc3)CC2)c1`, for which the growth inhibition is 92% (active).

For `O=C(Nc1ccc(-c2cccc(-c3nc4ccc(C(F)(F)F)cc4[nH]3)c2)cc1)c1ccncc1`, the growth inhibition was 101% (active).

Turning to `COc1ccc(-c2c(-c3ccc(OCc4ccccc4)cc3O)n[nH]c2C(F)(F)F)cc1`, the growth inhibition was 93% (active).

Consider `CCCCCN1CCCN(Cc2cccc(NC(=O)c3ccc(Cl)c(Cl)c3)c2)CC1`, for which the growth inhibition was 89% (active).

Take `Cc1cccc(C)c1C1CCN(C2CCC(NC(=O)/C=C/c3ccccc3)CC2)CC1` (stereo not drawn): the growth inhibition was 100% (active).

A further experiment concerns the target Calcium-dependent protein kinase 1 (Plasmodium falciparum (isolate 3D7)) (UniProt P62344). The experiment in a line: PfCDPK1 kinase inhibitors, biochemical, TCAMS library (AID 1159585).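 Also: inhibitors leave more ATP so luminescence rises with inhibition.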 Conditions: recombinant PfCDPK1, Kinase-Glo ATP depletion luminescence. On the technique in general: Kinase-Glo measures the ATP left after a reaction by luminescence.
Regarding `CC1(CCCCN2CCC(Oc3ccc(F)cc3F)CC2)C(=O)Nc2ccccc21` (stereo not drawn), the outcome was inactive.

With `c1cc(CNC2CCCC2)cc(-c2ccc(CNc3ccc4ncccc4c3)cc2)c1`, the outcome was inactive.

Take `O=S(=O)(c1cc2ccccc2s1)N(CCC(O)(C(F)(F)F)C(F)(F)F)Cc1cccc(O)c1`: the outcome was inactive.

For the compound `CCC(C)CN1CCN(c2ccc(NC(=O)c3cccs3)cc2)CC1C` (stereo not drawn), the outcome was inactive.

In the case of `COc1ccc(Nc2nccc(N3CCC(NC(=O)C(C)c4ccc(Cl)cc4)C3)n2)cc1` (stereo not drawn), the outcome was inactive.

Take `O=C(/C=C/c1ccc(Cl)c(Cl)c1)NCCCCN1CCC(c2c[nH]c3ccccc23)CC1`: the outcome was inactive.

With `N#Cc1cccc(NC(=O)Nc2ccc(-c3ccc(-c4nc5ccc(C(F)(F)F)cc5[nH]4)cc3)cc2)c1`, the result was inactive.

Consider `CCOc1ccc(-c2nonc2NC(=O)c2ccc(OC(C)C)cc2)cc1OCC`, for which the outcome was inactive.

On to `COc1ccccc1NC(=O)OC(COc1ccc(N)cc1)CN1CC=C(c2ccccc2)CC1` (stereo not drawn), for which the result was inactive.

In the case of `CCCCN1C(=O)C(c2ccccc2)(c2ccccc2)N=C1N`, the outcome was inactive.

Regarding `O=C(Nc1ccc(OC2CCN(Cc3ccc(F)cc3)C2)c(Cl)c1)c1ccc(F)cc1` (stereo not drawn), the result was inactive.

On to `COc1cccc(Nc2c(C(N)=O)cnc3ccc(-c4ccc(S(C)=O)cc4)cc23)c1` (stereo not drawn), for which the outcome was inactive.

As to `CN(Cc1ccccc1)C1CCCN(c2cc(NC(=O)c3cccs3)ccn2)C1` (stereo not drawn), the outcome was inactive.

Regarding `C[C@H](Cc1ccc(S(=O)(=O)c2ccc(C[C@@H](C)NC[C@H](O)c3cccc(Cl)c3)cc2)cc1)NC[C@H](O)c1cccc(Cl)c1`, the result was inactive.

`O=C(Nc1ccc(-c2ccccc2)s1)N[C@H]1CCN(Cc2ccc(OCCCN3CCCCC3)cc2)C1`: the outcome was inactive.

Regarding `COc1cc(Nc2nc(N)c3cc(OC)c(OC)cc3n2)cc(OC)c1`, the result was inactive.

For the compound `O=c1cc(NCCCNCc2ccc(C(F)(F)F)s2)[nH]c2ccccc12`, the outcome was inactive.

For `Cc1cc(NC(=O)c2sc3ccccc3c2O)no1`, the result was inactive.

Take `Nc1nccc2ccc(-c3ccsc3)cc12`: the outcome was inactive.

For `COc1cc2nc(NCCC(C)C)n3nc(-c4ccccc4)nc3c2cc1OC`, the result was inactive.

`COc1ccc2nccc([C@@H](O)CN3CCC(NCc4cc5c(F)ccc(F)c5[nH]4)CC3)c2c1`: the outcome was inactive.

With `CCCN(CC)CCOC(=O)c1ccccc1`, the result was inactive.

For `C[C@H](Nc1nc(C(Oc2ccccc2)c2ccccc2)nc2[nH]ncc12)c1ccccc1` (stereo partly drawn), the outcome was inactive.

Regarding `Cc1ccc(O)cc1C[C@@H]1C(=O)CC[C@@]2(C)[C@H]1CC[C@]2(C)O`, the result was inactive.

Turning to `Cc1ccc2c(NN=Cc3ccc(Cl)cc3)cc(C)nc2c1`, the outcome was inactive.

In the case of `COC(=O)c1cccc(CNCc2cccc(-c3ccc(-c4nc5ccccc5[nH]4)cc3)c2)c1`, the outcome was inactive.

`COc1cc2nc(Nc3ccc(C)cc3)nc(Nc3ccc(C)cc3)c2cc1OC`: the result was inactive.

`Cc1cc(NCc2ccccc2)nc2cc(O)ccc12`: the outcome was inactive.

Regarding `Cn1cccc1C(=O)C(=O)Nc1cccc(-c2ccc(-c3nc4ccc(C(F)(F)F)cc4[nH]3)cc2)c1`, the outcome was inactive.

Turning to `O=C(N[C@@H](Cc1ccccc1)[C@H](O)CNC1CCCCC1)c1cc(C2CCCC2)cc(N2CCCC2=O)c1`, the outcome was inactive.

As for `COc1ccc(C2=CCN(c3ccc(Cl)c(Cl)c3)C2=O)cc1OCCN1CCCCC1`, the result was inactive.

Take `CCCCCN1CCCC1CNS(=O)(=O)c1ccc(C(=O)Nc2ccc(C(F)(F)F)cc2)cc1` (stereo not drawn): the result was inactive.

For the compound `Cc1nc2ccccc2c(=O)n1N=Cc1ccccc1[N+](=O)[O-]`, the result was inactive.
